According to PubChem BioAssay (Tox21):
Inconclusive results are not listed. Calls of active or inactive are those of the source. Calls follow the shape of the dose curve; as a rule, active = well fitted cell-killing curve with a large enough effect in the repeat runs; inconclusive = weak or mixed curves; inactive = flat fitted curve, though single readings scatter.

Test: qHTS RealTime-Glo MT Cell Viability Assay in HepG2 cells - 24 hour (AID 1224867); also: nearly all actives have a fitted effect of over 50% in size
Settings: RealTime-Glo luminescence; series mostly up to 76.8 µM; activity change, negative = cytotoxicity: at the top concentration
Text: U.S. Tox21 Program National Center for Advancing Translational Sciences [NCATS] NIH Chemical Genomics Center [NCGC] U.S. Environmental Protection Agency [EPA] National Institutes of Environmental Health Sciences [NIEHS] National Toxicology Program [NTP] U.S. Food and Drug Administration [FDA] Tox21 Assay Overview: Measure of cell viability is critical in the cell-base assay. Analysis of cell viability is necessary for the characterization of cell responses to cytotoxic drugs and environmental stress. A RealTime-Glo MT Cell Viability Assay to monitor cell viability in real time of continues cell culture during 40 hours of compound treatment was used to screen Tox21 10K library compounds in HepG2 cells. The RealTime-Glo MT Cell Viability Assay is a nonlytic, homogeneous, bioluminescent method to measure cell viability in real time using a simple, plate-based method. The assay involves adding NanoLuc luciferase and a cell-permeant prosubstrate to cells in culture. Viable cells reduce the proprietary prosubstrate to generate a substrate for NanoLuc luciferase. This substrate diffuses from cells into the surrounding culture medium, where it is rapidly used by the NanoLuc Enzyme to produce a luminescent signal. The signal correlates with the number of viable cells, making the assay well suited for cytotoxicity studies.
Tox21 Assay Protocol Summary: The mixture of HepG2 cell suspension and reagents were dispensed at 600cells/6 ul/well in 1536-well tissue culture treated black solid bottom plates using a Multidrop dispenser. After the assay plates were incubated at a 37 C/5% CO2 incubator for 5 hours, 23 nL of compounds dissolved in DMSO, positive and negative controls was transferred to the assay plate by a pintool work station. The plates were incubated at 37 C for 40 hours. The luminescence intensity were measured at 0h, 8h, 16h, 24h, 32h and 40h time points using ViewLux plate reader during compound treatment.
% is scaled to controls: 0 for no effect and ±100 for the full control effect; potency is read from the fitted curve at half-maximal effect.

Structure (SMILES) | Potency | activity change, negative = cytotoxicity
C=CC(=O)OCCOCC(CC)(COCCOC(=O)C=C)COCCOC(=O)C=C | 25.6 µM (active) | 
NC1(c2ccc(-c3nc4ccn5c(=O)[nH]nc5c4cc3-c3ccccc3)cc2)CCC1 | 23.9 µM (active) | 
c1cc(OCC2CO2)cc(OCC2CO2)c1 (stereo not given) |  | -17.5% (inactive)
CC(C)(C)CC(C)(C)c1ccccc1O |  | -14% (inactive)
CCCC(CC)CCCCCCCN (stereo not given) |  | -12.4% (inactive)
CCCCCCC(C)OC(=O)COc1nc(F)c(Cl)c(N)c1Cl (stereo not given) |  | -14.3% (inactive)
CNCC[C@H](Oc1cccc2ccccc12)c1cccs1 | 23.9 µM (active) | 
CCCCNc1c(C(=O)OCC)c(C)nc2c1cnn2CC |  | -12% [at 35.3 µM] (inactive)
CCN1CCN(c2cc(-c3ccc(F)cc3)c3c(n2)CCCCCC3)CC1 |  | -8.27% [at 15.8 µM] (inactive)
NCCCCCCNCCCCCCN |  | -0.327% (inactive)
C#CC(O)CCC (stereo not given) |  | 2.86% (inactive)
O=C1NCCN1CCN1CCC(c2cn(-c3ccc(F)cc3)c3ccc(Cl)cc23)CC1 | 23.9 µM (active) | 
C=CCCCCCCC=C |  | -0.237% (inactive)
C1CC(COCC2CO2)CCC1COCC1CO1 (stereo not given) |  | -0.203% (inactive)
CCCCCCCCCCCC(=O)N(CC)CC |  | -11% (inactive)
Cc1c(-c2ccc(O)cc2)n(Cc2ccc(OCCN3CCCCCC3)cc2)c2ccc(O)cc12 | 15.1 µM (active) | 
CC(C)C(=O)OCc1ccccc1 |  | -3.79% (inactive)
O=C(c1ccccc1)c1cc(Cl)ccc1O |  | -3.21% (inactive)
CCCCCCCC/C=C/CCCOC(C)=O |  | 2.17% (inactive)
CC(C)(c1cc(Br)c(O)c(Br)c1)c1cc(Br)c(O)c(Br)c1 | inactive | 

Structure (SMILES) | Potency | activity change, negative = cytotoxicity
O=C1C=CC(=O)N1c1ccccc1 | 13.8 µM (active) | 
C=CC(C)(CCC=C(C)C)OC(=O)/C=C/c1ccccc1 (stereo not given) |  | -9.15% (inactive)
CO[Si](CCC1CCC2OC2C1)(OC)OC (stereo not given) |  | 0.606% (inactive)
CCOCOCC |  | -0.815% (inactive)
N[C@@H](CSSC[C@H](N)C(=O)O)C(=O)O |  | -0.491% [at 0.29 µM] (inactive)
COC(=O)NCCC[Si](OC)(OC)OC |  | -12% (inactive)
CN1CCN(C2Cc3ccccc3Sc3ccc(Cl)cc32)CC1 (stereo not given) | 23.9 µM (active) | 
O=C(Oc1ccccc1)c1cccc(C(=O)Oc2ccccc2)c1 |  | -3.74% (inactive)
CCCCCCCC(=O)OCC |  | 0.0072% (inactive)
O=c1cccc[nH]1 |  | -0.0819% (inactive)
CC(C)c1ccc(O)c(C(C)C)c1 |  | -23.8% (inactive)
CO[C@H]1C=CO[C@@]2(C)Oc3c(C)c(O)c4c(O)c(cc(O)c4c3C2=O)NC(=O)/C(C)=C\C=C/[C@H](C)[C@H](O)[C@@H](C)[C@@H](O)[C@@H](C)[C@H](OC(C)=O)[C@@H]1C |  | -19.3% (inactive)
O=C[C@H](O)[C@H](O)[C@H](O)CO |  | -3.89% (inactive)
CC(C)(C)c1n[nH]c(=O)n(N)c1=O |  | -2.21% (inactive)
COc1cc(C(C)C)c2c(c1)S(=O)(=O)N(COc1cc(=O)n3cccc(OCCN4CCCCC4)c3n1)C2=O |  | -8.66% [at 15.8 µM] (inactive)
COc1cccc(CCc2ccccc2OCC(CN(C)C)OC(=O)CCC(=O)O)c1 (stereo not given) |  | -21.3% [at 35.3 µM] (inactive)
O=C(O)c1cccc(Cl)n1 |  | -0.321% (inactive)
Clc1cccnc1 |  | -8.07% (inactive)
O=Cc1ccc(F)cc1 |  | 0.489% (inactive)
CCNc1nc(NC(C)CC)nc(OC)n1 (stereo not given) |  | 0.717% (inactive)
